Each structure is given as a SMILES string. “And” between values parts separate entries of the source, which are not always exact repeats. Equal values may be shown once. ± gives the standard deviation of the averaged measurements.
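Also: TDF denotes transformed human dermal fibroblasts of mesenchymal origin.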

In one assay the test system is HCC1569. The assay can be described thus: cell number relative to DMSO (% of DMSO); higher = more cells (less growth inhibition / toxicity). The following applies: concentration: 10 µM; 24 h. The essentials:
(§1)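 HCC1569 and TDF cells were seeded at 800 per well in 384-well plates in RPMI with 10% FBS and treated with compounds at 10 µM for 24 h at 37 °C, in triplicate. After fixation in 3.7% formaldehyde, cells were stained with a rabbit anti-H1.0 antibody, an AlexaFluor 647 secondary and DAPI, and six fields per well were imaged at ×10. H1.0 nuclear intensity or cell number is given as percent of the plate control, using the median of replicates, with HCC1569 values smoothed for positional effects.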
`CCN(CC)CCNC(=O)c1ccc(N)cc1.Cl` [Procainamide.HCl] returned a cell number of 108.
On the same count and under the same terms, as for `Cc1cccc(Nc2cc(Cl)nc(SCC(=O)O)n2)c1C`, the figure is 101; as for `Cc1cc2c(OCC(CNC(C)(C)C)OC(=O)c3ccccc3)cccc2[nH]1` (stereo not given) [Bopindolol], 98.1; as for `COC(=O)c1ccc2c(c1)nc(NC(=O)c1ccccc1)n2CCCc1ccccc1`, 80.4.
Still for that read-out and setting: for `COc1ccc(-c2cc(C(O)C3CCCCN3)c3ccccc3n2)cc1.Cl.Cl` (stereo not given) the value was 68.2; for `O=C1c2cccc(O)c2C(=O)c2c(O)cc(CO)cc21` [Aloe-emodine], 95.7.
On the same count and under the same terms, as for `O=C1CCN(c2ccccc2)N1` [Phenidone], the figure is 106; as for `Cl.N=c1c[n+](N2CCOCC2)[n-]o1` [3-Morpholinosydnonimine hydrochloride], 104.
The compound `CCCCCC=CC=CC(O)CCCCCCCC(=O)O` (stereo not given) came in with a cell number of 104.
Still for that read-out and setting: for `CCN(CC)CC(=O)Nc1c(C)cccc1C.Cl.O` [Lidocaine.HCl.H2O] the value was 99; for `Cc1ccc(OCC(O)C(C)NC(C)C)c2c1CCC2.Cl` (stereo not given) [ICI 118,551 hydrochloride], 101.
Compound `CN(C)c1ccnc2sc3c(=O)n(N4CCCCCC4)cnc3c12` showed a cell number of 109.
For `CCCCCC(O)C=CC=CCCCCCCCCCC(=O)O` (stereo not given), the cell number was 99.4.
With `CCC=CCC=CCC=CCCCCCCCCCC(=O)O` [Eicosatrienoic acid], the cell number was found to be 101 ± 2.8.
Still for that read-out and setting: as for `COc1cc2ncnc(Sc3nnc(C)s3)c2cc1OC`, the figure is 63.3; as for `COc1c2occc2cc2ccc(=O)oc12` [Xanthotoxin], 101.
`Cc1cc(C(C)(C)C)c(O)c(C(C)(C)C)c1` came in with a cell number of 99.4.
Same read-out and setting: as for `COC(=O)C(=C1OC(=O)C(c2ccccc2)=C1O)c1ccccc1` [Vulpinic acid], the figure is 98.5.
Turning to `CCn1cc(C(=O)O)c(=O)c2cc(F)c(N3CCNCC3)cc21` [Norfloxacin], the cell number was 100.
Take `Br.CN1CCc2c(cc(O)c(O)c2Cl)C(c2cccc(Cl)c2)C1` (stereo not given): the cell number is 89.6.
On to `Cc1cc(Nc2nc(NC(C)c3ccc(F)cc3)c(C#N)cc2F)n[nH]1` (stereo not given), for which the cell number is 51.8.
`CC(C)C1NC(=O)C(CCCCN)NC(=O)C(Cc2c[nH]c3ccccc23)NC(=O)C(Cc2ccc(O)cc2)NC(=O)C(C)N(C)C(=O)C(Cc2ccccc2)NC1=O` (stereo not given) [Seglitide] gave a cell number of 89.8.
On the same count and under the same terms, for `Cn1ccc(NC(=O)c2cc(Oc3ccc(C(=O)N4CCC4)c(F)c3)c3c(c2)OC(C)(C)C3)n1` the value was 103; for `CCN(CC)CCNC(=O)c1ccc(NC(C)=O)cc1.Cl` [N-Acetylprocainamide hydrochloride], 104.
Same read-out and setting: for `O=C(O)c1cccnc1Nc1cccc(C(F)(F)F)c1` [Niflumic acid] the value was 98.8 ± 5.9; for `COC(=O)c1ccc(O)c2[nH]c3c(C=O)c(O)cc(=O)c-3nc12` [Lomofungin], 105.
On the same count and under the same terms, for `CCC1Cc2cc(O)ccc2C2=C1c1ccc(O)cc1CC2CC` [(R,R)-cis-Diethyl tetrahydro-2,8-chrysenediol] the value was 87.5; for `CC1(C)CCCC(C)(C2CCC3(C)C2C(O)CC2C4(C)CCC(O)C(C)(C)C4C(O)CC23C)O1` (stereo not given) [Panaxatriol], 100.
Consider `COc1ccc2cc1Oc1ccc(cc1)CC1c3cc(c(OC)cc3CCN1C)Oc1c(OC)c(OC)cc3c1C(C2)N(C)CC3` (stereo not given) [Isotetrandrine], for which the cell number is 97.9.
On the same count and under the same terms, as for `Cc1coc2c1C(=O)C(=O)c1c-2ccc2c1CCCC2(C)C` [Tanshinone IIA], the figure is 85.3 ± 2.9; as for `Cc1ccc(S(=O)(=O)C=CC#N)cc1`, 68.3 and 78.4; as for `CCCCCCCCCCCC=CCC=CCCCC(=O)O` [5(Z), 8(Z)-Eicosadienoic acid], 101.
In the case of `CSc1ccc2c(c1)N(CCC1CCCCN1C)c1ccccc1S2.Cl` (stereo not given) [Thioridazine hydrochloride], the cell number was 86.6.
In the case of `O=C(O)c1ccc(SC2=NS(=O)(=O)c3ccccc32)cc1` [4-((1,1-dioxidobenzo[d]isothiazol-3-yl)thio)benzoic acid], the cell number came out at 100.
Same read-out and setting: for `O=C(O)C=Cc1cnc[nH]1` [4-Imidazoleacrylic acid] the value was 101; for `CN1C2CCC1CC(OC(=O)c1c[nH]c3ccccc13)C2.Cl` (stereo not given) [3-Tropanyl-indole-3-carboxylate hydrochloride], 103; for `O=c1cc(O)cc(C=Cc2ccc(O)c(O)c2)o1` [Hispidin], 97.3.
The same measure, in the same setting: as for `C=CC(=O)Nc1cc2c(Nc3ccc(F)c(Cl)c3)ncnc2cc1OCCCN1CCOCC1.Cl.Cl` [Canertinib], the figure is 75.8; as for `Cl.O.O.c1ccc2c(c1)CN1CCCC1=N2` [Desoxypeganine], 101; as for `CCCCCCCCCCCCCC=CC(O)C(CO)N(C)C` (stereo not given) [N,N-Dimethylsphingosine], 110.

A further assay has as its system TDF. Described as above. The following applies: concentration: 10 µM; 24 h. A digest of the protocol: as §1
`CCN(CC)CCNC(=O)c1ccc(N)cc1.Cl` [Procainamide.HCl] yielded a cell number of 101.
On the same count and under the same terms, as for `Cc1cccc(Nc2cc(Cl)nc(SCC(=O)O)n2)c1C`, the figure is 104; as for `Cc1cc2c(OCC(CNC(C)(C)C)OC(=O)c3ccccc3)cccc2[nH]1` (stereo not given) [Bopindolol], 89.5; as for `COC(=O)c1ccc2c(c1)nc(NC(=O)c1ccccc1)n2CCCc1ccccc1`, 65.7.
Compound `COc1ccc(-c2cc(C(O)C3CCCCN3)c3ccccc3n2)cc1.Cl.Cl` (stereo not given) came in with a cell number of 24.8.
The same measure, in the same setting: for `O=C1c2cccc(O)c2C(=O)c2c(O)cc(CO)cc21` [Aloe-emodine] the value was 89.9.
Same read-out and setting: as for `O=C1CCN(c2ccccc2)N1` [Phenidone], the figure is 97.6; as for `Cl.N=c1c[n+](N2CCOCC2)[n-]o1` [3-Morpholinosydnonimine hydrochloride], 108; as for `CCCCCC=CC=CC(O)CCCCCCCC(=O)O` (stereo not given), 100.
Compound `CCN(CC)CC(=O)Nc1c(C)cccc1C.Cl.O` [Lidocaine.HCl.H2O] yielded a cell number of 99.8.
As for `Cc1ccc(OCC(O)C(C)NC(C)C)c2c1CCC2.Cl` (stereo not given) [ICI 118,551 hydrochloride], the cell number was 104.
Still for that read-out and setting: for `CN(C)c1ccnc2sc3c(=O)n(N4CCCCCC4)cnc3c12` the value was 103.
`CCCCCC(O)C=CC=CCCCCCCCCCC(=O)O` (stereo not given) returned a cell number of 90.3.
On the same count and under the same terms, for `CCC=CCC=CCC=CCCCCCCCCCC(=O)O` [Eicosatrienoic acid] the value was 96.7 ± 14.
The compound `COc1cc2ncnc(Sc3nnc(C)s3)c2cc1OC` returned a cell number of 67.7.
The same measure, in the same setting: as for `COc1c2occc2cc2ccc(=O)oc12` [Xanthotoxin], the figure is 104; as for `Cc1cc(C(C)(C)C)c(O)c(C(C)(C)C)c1`, 105.
`COC(=O)C(=C1OC(=O)C(c2ccccc2)=C1O)c1ccccc1` [Vulpinic acid] returned a cell number of 95.3.
The same measure, in the same setting: as for `CCn1cc(C(=O)O)c(=O)c2cc(F)c(N3CCNCC3)cc21` [Norfloxacin], the figure is 108.
Compound `Br.CN1CCc2c(cc(O)c(O)c2Cl)C(c2cccc(Cl)c2)C1` (stereo not given) came in with a cell number of 81.1.
On the same count and under the same terms, for `Cc1cc(Nc2nc(NC(C)c3ccc(F)cc3)c(C#N)cc2F)n[nH]1` (stereo not given) the value was 28; for `CC(C)C1NC(=O)C(CCCCN)NC(=O)C(Cc2c[nH]c3ccccc23)NC(=O)C(Cc2ccc(O)cc2)NC(=O)C(C)N(C)C(=O)C(Cc2ccccc2)NC1=O` (stereo not given) [Seglitide], 98.2; for `Cn1ccc(NC(=O)c2cc(Oc3ccc(C(=O)N4CCC4)c(F)c3)c3c(c2)OC(C)(C)C3)n1`, 94.2.
On the same count and under the same terms, as for `CCN(CC)CCNC(=O)c1ccc(NC(C)=O)cc1.Cl` [N-Acetylprocainamide hydrochloride], the figure is 110; as for `O=C(O)c1cccnc1Nc1cccc(C(F)(F)F)c1` [Niflumic acid], 95.2 ± 23.
In turn, `COC(=O)c1ccc(O)c2[nH]c3c(C=O)c(O)cc(=O)c-3nc12` [Lomofungin] came in with a cell number of 117.
In turn, `CCC1Cc2cc(O)ccc2C2=C1c1ccc(O)cc1CC2CC` [(R,R)-cis-Diethyl tetrahydro-2,8-chrysenediol] showed a cell number of 110.
As for `CC1(C)CCCC(C)(C2CCC3(C)C2C(O)CC2C4(C)CCC(O)C(C)(C)C4C(O)CC23C)O1` (stereo not given) [Panaxatriol], the cell number was 93.4.
Still for that read-out and setting: as for `COc1ccc2cc1Oc1ccc(cc1)CC1c3cc(c(OC)cc3CCN1C)Oc1c(OC)c(OC)cc3c1C(C2)N(C)CC3` (stereo not given) [Isotetrandrine], the figure is 83.8.
Still for that read-out and setting: as for `Cc1coc2c1C(=O)C(=O)c1c-2ccc2c1CCCC2(C)C` [Tanshinone IIA], the figure is 45.7 ± 6; as for `Cc1ccc(S(=O)(=O)C=CC#N)cc1`, 103 and 100.
For the compound `CCCCCCCCCCCC=CCC=CCCCC(=O)O` [5(Z), 8(Z)-Eicosadienoic acid], the cell number turned out to be 96.9.
`CSc1ccc2c(c1)N(CCC1CCCCN1C)c1ccccc1S2.Cl` (stereo not given) [Thioridazine hydrochloride] gave a cell number of 90.6.
Compound `O=C(O)c1ccc(SC2=NS(=O)(=O)c3ccccc32)cc1` [4-((1,1-dioxidobenzo[d]isothiazol-3-yl)thio)benzoic acid] registered a cell number of 107.
As to `O=C(O)C=Cc1cnc[nH]1` [4-Imidazoleacrylic acid], the cell number came to 107.
As for `CN1C2CCC1CC(OC(=O)c1c[nH]c3ccccc13)C2.Cl` (stereo not given) [3-Tropanyl-indole-3-carboxylate hydrochloride], the cell number stood at 112.
In the case of `O=c1cc(O)cc(C=Cc2ccc(O)c(O)c2)o1` [Hispidin], the cell number is 94.8.
The same measure, in the same setting: as for `C=CC(=O)Nc1cc2c(Nc3ccc(F)c(Cl)c3)ncnc2cc1OCCCN1CCOCC1.Cl.Cl` [Canertinib], the figure is 87.4; as for `Cl.O.O.c1ccc2c(c1)CN1CCCC1=N2` [Desoxypeganine], 109; as for `CCCCCCCCCCCCCC=CC(O)C(CO)N(C)C` (stereo not given) [N,N-Dimethylsphingosine], 90.2.

The values above are taken from the supplement of paper PMC7156485.
